Test results: the supplement of paper PMC12067093, “Discovery and optimisation of a covalent ligand for TRIM25 and its application to targeted protein ubiquitination” (Chemical Science, 2025)
The full data set covers some 21,000 targets. This sample favours those with the largest changes.

Compound: Cc1cc(ccc1-c1ccccc1)C(=O)N1CCCN(CC1)C(=O)CCl [compound 10]
Assay: probe-labelled cysteine peptide fold change vs DMSO (competition) (log2 fold change); higher = less target engagement (more negative = stronger competition)
Conditions: THP-1, incubation time: 4 h
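Also: competitive profiling in live THP-1 cells: cysteine peptides tagged with an iodoacetamide desthiobiotin (IA-DTB) probe, intensity after compound treatment relative to DMSO-treated cells.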

UniProt Q92619, sequence (Q92619 whole entry, looked up): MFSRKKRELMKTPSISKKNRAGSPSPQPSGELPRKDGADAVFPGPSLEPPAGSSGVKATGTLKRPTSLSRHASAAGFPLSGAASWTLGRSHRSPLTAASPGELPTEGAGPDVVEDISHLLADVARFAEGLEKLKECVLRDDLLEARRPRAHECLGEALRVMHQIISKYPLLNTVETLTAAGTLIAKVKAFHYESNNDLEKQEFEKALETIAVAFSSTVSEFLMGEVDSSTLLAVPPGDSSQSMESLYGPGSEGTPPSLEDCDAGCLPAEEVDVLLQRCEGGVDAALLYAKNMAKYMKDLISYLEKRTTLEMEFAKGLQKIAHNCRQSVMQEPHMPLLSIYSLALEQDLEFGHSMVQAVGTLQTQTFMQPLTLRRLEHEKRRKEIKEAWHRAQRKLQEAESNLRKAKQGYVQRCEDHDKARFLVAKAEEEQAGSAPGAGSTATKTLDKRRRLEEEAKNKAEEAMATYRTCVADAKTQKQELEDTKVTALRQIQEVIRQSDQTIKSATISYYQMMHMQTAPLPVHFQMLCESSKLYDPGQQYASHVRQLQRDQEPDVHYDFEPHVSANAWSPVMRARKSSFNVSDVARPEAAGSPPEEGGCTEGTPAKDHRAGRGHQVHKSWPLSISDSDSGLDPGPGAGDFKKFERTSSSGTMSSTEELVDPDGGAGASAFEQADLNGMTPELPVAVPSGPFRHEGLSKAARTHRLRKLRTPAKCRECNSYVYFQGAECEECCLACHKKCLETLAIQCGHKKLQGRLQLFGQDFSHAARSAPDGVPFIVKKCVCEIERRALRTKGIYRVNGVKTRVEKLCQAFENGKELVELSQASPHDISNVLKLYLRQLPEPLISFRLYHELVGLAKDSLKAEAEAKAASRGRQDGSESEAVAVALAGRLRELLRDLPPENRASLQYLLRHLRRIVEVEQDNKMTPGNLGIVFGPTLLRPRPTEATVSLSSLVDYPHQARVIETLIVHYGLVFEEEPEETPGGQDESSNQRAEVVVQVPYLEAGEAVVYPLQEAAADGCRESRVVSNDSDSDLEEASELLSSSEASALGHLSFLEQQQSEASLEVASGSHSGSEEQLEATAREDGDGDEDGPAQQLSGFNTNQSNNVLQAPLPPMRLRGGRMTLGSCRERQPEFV
UniProt P55265, sequence (P55265 whole entry, looked up): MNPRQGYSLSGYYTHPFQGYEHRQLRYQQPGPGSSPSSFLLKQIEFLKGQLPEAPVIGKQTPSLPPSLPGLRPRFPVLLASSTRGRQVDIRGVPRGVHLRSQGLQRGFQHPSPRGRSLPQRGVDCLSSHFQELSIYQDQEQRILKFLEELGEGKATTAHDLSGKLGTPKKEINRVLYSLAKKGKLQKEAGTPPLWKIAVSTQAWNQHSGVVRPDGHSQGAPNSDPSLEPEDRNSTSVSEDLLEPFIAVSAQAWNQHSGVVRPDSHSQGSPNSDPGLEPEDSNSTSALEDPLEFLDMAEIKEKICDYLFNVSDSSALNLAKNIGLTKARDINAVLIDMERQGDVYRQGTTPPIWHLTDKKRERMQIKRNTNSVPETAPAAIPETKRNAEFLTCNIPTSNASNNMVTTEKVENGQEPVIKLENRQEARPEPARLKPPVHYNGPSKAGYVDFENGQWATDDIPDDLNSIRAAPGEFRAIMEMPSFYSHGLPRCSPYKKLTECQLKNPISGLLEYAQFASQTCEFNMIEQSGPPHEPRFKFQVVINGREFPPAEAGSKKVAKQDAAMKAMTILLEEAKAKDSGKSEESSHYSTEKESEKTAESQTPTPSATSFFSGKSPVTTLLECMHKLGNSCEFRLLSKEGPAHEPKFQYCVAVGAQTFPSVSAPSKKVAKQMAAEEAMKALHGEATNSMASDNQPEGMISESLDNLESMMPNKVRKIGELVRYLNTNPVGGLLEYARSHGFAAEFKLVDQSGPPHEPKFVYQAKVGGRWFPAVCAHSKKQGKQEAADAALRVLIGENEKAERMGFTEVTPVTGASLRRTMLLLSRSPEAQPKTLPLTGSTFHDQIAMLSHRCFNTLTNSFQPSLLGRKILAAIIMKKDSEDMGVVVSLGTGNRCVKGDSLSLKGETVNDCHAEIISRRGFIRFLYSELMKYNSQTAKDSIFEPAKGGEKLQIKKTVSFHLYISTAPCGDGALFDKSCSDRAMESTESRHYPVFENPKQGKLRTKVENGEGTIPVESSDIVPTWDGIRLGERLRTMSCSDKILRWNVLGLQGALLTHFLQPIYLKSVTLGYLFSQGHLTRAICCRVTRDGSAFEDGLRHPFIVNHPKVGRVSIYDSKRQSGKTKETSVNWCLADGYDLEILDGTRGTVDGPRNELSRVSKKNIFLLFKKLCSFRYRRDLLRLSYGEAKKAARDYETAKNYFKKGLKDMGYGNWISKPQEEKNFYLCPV
UniProt Q66PJ3, sequence (Q66PJ3 whole entry, looked up): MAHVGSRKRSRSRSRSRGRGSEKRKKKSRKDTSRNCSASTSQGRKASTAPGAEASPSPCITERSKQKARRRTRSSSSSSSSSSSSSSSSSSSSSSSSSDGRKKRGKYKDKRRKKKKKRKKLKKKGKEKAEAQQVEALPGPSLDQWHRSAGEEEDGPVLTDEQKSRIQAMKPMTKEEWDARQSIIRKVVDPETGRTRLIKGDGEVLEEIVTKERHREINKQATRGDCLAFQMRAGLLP
UniProt Q96BJ3, sequence (Q96BJ3 whole entry): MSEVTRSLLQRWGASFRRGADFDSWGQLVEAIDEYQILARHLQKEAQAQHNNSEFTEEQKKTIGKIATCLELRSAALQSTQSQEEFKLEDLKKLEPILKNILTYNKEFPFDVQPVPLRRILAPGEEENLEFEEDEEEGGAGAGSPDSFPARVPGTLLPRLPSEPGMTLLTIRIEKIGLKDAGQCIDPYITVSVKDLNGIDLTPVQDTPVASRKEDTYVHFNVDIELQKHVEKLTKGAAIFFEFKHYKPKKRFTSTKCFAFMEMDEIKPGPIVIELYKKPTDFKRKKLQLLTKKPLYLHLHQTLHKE
UniProt O00170, sequence (O00170 whole entry, looked up): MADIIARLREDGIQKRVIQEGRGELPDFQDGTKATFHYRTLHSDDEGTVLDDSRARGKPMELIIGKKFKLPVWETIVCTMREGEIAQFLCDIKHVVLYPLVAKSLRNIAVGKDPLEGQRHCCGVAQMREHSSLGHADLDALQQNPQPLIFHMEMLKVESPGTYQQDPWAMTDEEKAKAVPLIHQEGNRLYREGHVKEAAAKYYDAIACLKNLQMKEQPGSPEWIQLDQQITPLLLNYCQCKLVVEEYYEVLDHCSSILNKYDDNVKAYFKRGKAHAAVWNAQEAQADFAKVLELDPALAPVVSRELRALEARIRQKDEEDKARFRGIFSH
UniProt Q9NVV5, sequence (Q9NVV5 whole entry): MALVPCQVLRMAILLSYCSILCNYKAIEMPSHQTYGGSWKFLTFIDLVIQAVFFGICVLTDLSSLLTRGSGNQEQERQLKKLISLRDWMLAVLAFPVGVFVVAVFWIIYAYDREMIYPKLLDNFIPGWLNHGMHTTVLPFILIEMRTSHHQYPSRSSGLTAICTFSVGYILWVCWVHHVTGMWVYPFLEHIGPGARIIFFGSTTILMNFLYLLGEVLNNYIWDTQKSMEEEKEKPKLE
UniProt Q9Y4W6, sequence (Q9Y4W6 whole entry, looked up): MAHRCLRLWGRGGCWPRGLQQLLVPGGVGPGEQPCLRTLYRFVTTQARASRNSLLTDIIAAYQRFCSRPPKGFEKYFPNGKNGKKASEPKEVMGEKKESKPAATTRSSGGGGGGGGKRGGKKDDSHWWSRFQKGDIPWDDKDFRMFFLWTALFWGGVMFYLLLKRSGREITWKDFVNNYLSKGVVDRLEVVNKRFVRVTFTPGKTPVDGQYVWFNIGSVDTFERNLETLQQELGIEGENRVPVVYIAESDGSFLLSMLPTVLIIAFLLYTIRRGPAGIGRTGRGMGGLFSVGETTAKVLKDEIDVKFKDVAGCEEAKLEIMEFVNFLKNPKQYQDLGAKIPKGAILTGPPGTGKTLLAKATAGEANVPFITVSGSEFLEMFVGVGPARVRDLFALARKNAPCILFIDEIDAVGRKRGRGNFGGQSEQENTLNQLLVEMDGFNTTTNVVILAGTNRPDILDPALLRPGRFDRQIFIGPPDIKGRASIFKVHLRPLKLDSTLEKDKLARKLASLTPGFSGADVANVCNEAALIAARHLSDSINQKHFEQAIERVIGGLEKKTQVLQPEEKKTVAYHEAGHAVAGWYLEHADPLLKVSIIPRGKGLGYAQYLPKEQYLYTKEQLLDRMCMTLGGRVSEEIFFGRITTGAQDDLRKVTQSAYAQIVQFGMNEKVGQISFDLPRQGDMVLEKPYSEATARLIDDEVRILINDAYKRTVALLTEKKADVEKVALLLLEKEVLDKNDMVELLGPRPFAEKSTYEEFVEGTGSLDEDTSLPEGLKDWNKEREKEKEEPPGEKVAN
UniProt Q6UXV4, sequence (Q6UXV4 whole entry, looked up): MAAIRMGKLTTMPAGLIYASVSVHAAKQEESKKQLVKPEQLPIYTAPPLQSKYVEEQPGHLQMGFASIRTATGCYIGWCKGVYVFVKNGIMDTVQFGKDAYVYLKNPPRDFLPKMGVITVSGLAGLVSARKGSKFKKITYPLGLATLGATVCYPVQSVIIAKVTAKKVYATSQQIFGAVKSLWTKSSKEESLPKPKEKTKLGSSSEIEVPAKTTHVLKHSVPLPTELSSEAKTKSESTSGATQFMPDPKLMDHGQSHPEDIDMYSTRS

| Target | probe-labelled cysteine peptide fold change (10 µM) | probe-labelled cysteine peptide fold change (50 µM) |
| --- | --- | --- |
| AIDA_Q96BJ3_69_IATCLELR (UniProt Q96BJ3) | -0.123 | -0.606 |
| APOOL_Q6UXV4_74_TATGCYIGWCK (UniProt Q6UXV4) | -0.823 | -1.75 |
| AIP_O00170_122_HCCGVAQMR (UniProt O00170) | -0.267 | -2.09 |
| AFG3L2_Q9Y4W6_313_DVAGCEEAKLEIMEFVNFLK (UniProt Q9Y4W6) | -0.324 | -0.391 |
| ARHGAP45_Q92619_809_LCQAFENGK (UniProt Q92619) | 0.077 | 0.0355 |
| ARL6IP4_Q66PJ3-3_220_NCSASTSQER (UniProt Q66PJ3) | -0.274 | -0.819 |
| ANKFY1_Q9P2R3_389_TPLHVSIMAGNEYVFSQLLQCK (UniProt Q9P2R3) | 0.123 | 0.15 |
| ATP6V0A1_Q93050_58_RCEEMDR (UniProt Q93050) | 0.102 | 0.183 |
| ATRX_P46100_1242_IKPVTENLVLSSHTGFCQSSGDEALSK (UniProt P46100) | -0.15 | -0.661 |
| ADAR_P55265_851_CFNTLTNSFQPSLLGR (UniProt P55265) | -0.0671 | 0.166 |
| ALDH9A1_P49189_355_VLCGGDIYVPEDPK (UniProt P49189) | -0.105 | 0.0431 |
| AIG1_Q9NVV5_6_MALVPCQVLR (UniProt Q9NVV5) | -0.836 | -1.35 |
| ALDH9A1_P49189_267_SPLIIFSDCDMNNAVK (UniProt P49189) | 0.208 | 0.2 |
| ACTR3_P61158_8+12_LPACVVDCGTGYTK (UniProt P61158) | -0.243 | -0.313 |
